Measurements: PubChem BioAssay AID1851 (National Center for Advancing Translational Sciences (NCATS), 2009)
The whole screen tested about 16,000 compounds, of which about 5,800 (36%) were called active. Not shown: some 23% with an inconclusive outcome. Calls come from the whole dose curve; as a rule, active = well fitted curve in the direction sought with a large enough effect; inconclusive = small, poorly fitted or top-dose-only effect, or effect the other way; inactive = no such curve, though single readings can be large or run the other way. This is one part of the list.

Target: Cytochrome P450 2C19 (Homo sapiens) (UniProt P33261)
Assay: Cytochrome panel assay with activity outcomes
Conditions: recombinant CYP, pro-luciferin dealkylation, luminescence, p450-cyp2c19; series mostly up to 57.1 µM
% is set by controls: 0 for no effect and ±100 for the full control effect.

Sequence of Cytochrome P450 2C19 (Homo sapiens) (P33261 whole entry, looked up): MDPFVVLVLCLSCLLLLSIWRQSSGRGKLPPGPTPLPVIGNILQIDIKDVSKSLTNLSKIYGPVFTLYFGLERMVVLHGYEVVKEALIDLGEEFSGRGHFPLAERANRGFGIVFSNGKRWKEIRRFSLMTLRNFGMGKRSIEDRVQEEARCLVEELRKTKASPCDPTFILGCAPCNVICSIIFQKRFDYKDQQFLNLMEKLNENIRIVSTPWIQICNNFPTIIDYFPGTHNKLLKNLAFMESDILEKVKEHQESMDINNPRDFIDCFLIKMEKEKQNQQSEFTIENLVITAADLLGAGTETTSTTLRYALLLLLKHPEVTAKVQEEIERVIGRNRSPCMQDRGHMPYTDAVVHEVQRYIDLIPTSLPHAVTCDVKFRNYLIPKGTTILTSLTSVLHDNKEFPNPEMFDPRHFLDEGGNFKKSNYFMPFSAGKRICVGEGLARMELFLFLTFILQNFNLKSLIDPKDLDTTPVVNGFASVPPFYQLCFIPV

AC50, active:
Cn1c2c(c(=O)n(C)c1=O)[C@@H]1c3c(ccc4ccccc34)OC[C@@H]1CO2 14.1 µM, CS(=O)(=O)N1N=C(c2ccc(Br)cc2)CC1c1ccc2c(c1)OCO2 (stereo not drawn) 0.178 µM, C/C(=C\C(=O)c1ccc(Cl)cc1)NCc1ccc2c(c1)OCO2 2.51 µM, O=C1c2ccccc2C(=O)N1CC(=O)N1c2ccccc2CCc2ccccc21 1.41 µM, O=Nc1c(O)n(Cc2ccc(Cl)c(Cl)c2)c2ccccc12 0.891 µM, CS(=O)(=O)Nc1cccc(-c2cncnc2NCc2cccnc2)c1 3.16 µM, O=C(NCCCCc1ccccc1)C1CC(c2ccccc2[N+](=O)[O-])=NO1 (stereo not drawn) 7.08 µM, Cc1ccccc1NS(=O)(=O)c1ccc2[nH]cc(C(=O)N(C)Cc3ccco3)c(=O)c2c1 25.1 µM, CCc1ccccc1NC(=O)CSc1nc(-c2ccccc2)nn1C(=O)c1cccc([N+](=O)[O-])c1 0.398 µM, O=C(NCc1ccccc1)C(c1cccs1)N(Cc1cccs1)C(=O)c1cnccn1 (stereo not drawn) 3.55 µM, O=C(O)c1ccc(SSc2ccc(C(=O)O)cn2)nc1 2.51 µM, O=C(NCCCn1ccnc1)Nc1ccc(Cl)cc1 0.0562 µM, Nc1ccccc1SCc1csc(-c2ccc(Cl)cc2)n1 0.501 µM, COc1ccc(S(=O)(=O)N2CCCN(CC(=O)Nc3ccc(OC)c(Cl)c3)CC2)cc1 0.0631 µM, O=C(CN1CCN(c2ncccn2)CC1)NCCC1=CCCCC1 4.47 µM, CCCC1(C)Nc2ccccc2-c2nc3ccccc3n21 (stereo not drawn) 1.41 µM, COc1ccccc1C(c1nnnn1C(C)(C)C)N1CCCc2ccccc21 (stereo not drawn) 4.47 µM, Cc1noc(C)c1-c1nc(NCCN2CCOCC2)c2ccccc2n1 7.94 µM, O=C(c1sc2ccccc2c1Cl)N(Cc1ccccc1)C1CCS(=O)(=O)C1 (stereo not drawn) 3.16 µM, COc1ccc(C(=O)N/N=C2/C(=O)c3c(C)cc(C)cc3CC2(C)C)cc1 3.98 µM, O=C(NC12CC3CC(CC(C3)C1)C2)C12CC3CC(C1)CC(n1cnc(Cl)n1)(C3)C2 8.91 µM, Cc1c(OCC(F)(F)F)ccnc1CSc1nc2ccccc2[nH]1 1.58 µM, CC(C)(C)OC(=O)NCCc1nnc(SCC(=O)Nc2cccc(Cl)c2)o1 3.98 µM, COCCNC(=O)COc1ccc(Oc2ccccc2)cc1 11.2 µM, CC1CCCCN1c1cc(C#N)c(C#N)cc1[N+](=O)[O-] (stereo not drawn) 4.47 µM, CCN(CC)S(=O)(=O)c1cc(C(=O)Nc2ccncc2)ccc1Cl 0.01 µM, CN1C(=C2C(=O)OC(C)(C)OC2=O)Sc2ccccc21 1 µM, CC(=O)Nc1cccc(C(=O)OC(C(=O)c2ccc(C)c(C)c2)c2ccccc2)c1 (stereo not drawn) 3.98 µM, CSc1nsc(SC)c1NC(=O)OCc1ccccc1 0.708 µM, O=S(=O)(c1ccc(F)cc1)n1ccc(-c2cnc(-c3ccccc3)s2)n1 8.91 µM, CCc1cc2c(NCc3ccco3)ncnc2s1 4.47 µM, Cc1ccc2nc(N/N=C/c3ccccc3C#N)nc(-c3ccccc3)c2c1 10 µM, Cc1cccc(N2CCN(C(=O)CSCc3c(C)noc3C)CC2)c1C 17.8 µM, Cc1ccc(NC(=S)Nc2nc(CC(=O)Nc3ccccc3)cs2)cc1 3.98 µM, COc1ccc(C(=O)Nc2scc(-c3ccc(Cl)cc3Cl)c2C(N)=O)cc1 1.26 µM, CC(C)COc1ccc(C(=O)Nc2scc(-c3ccc(Cl)cc3Cl)c2C(N)=O)cc1 2.82 µM, CCCc1cc(=O)oc2cc(OCc3nn[nH]n3)ccc12 25.1 µM, CS(=O)(=O)c1ccccc1COC(=O)Nc1ccc(Cl)cc1 2.51 µM, N=C(N)c1ccc(N=Nc2c(O)ccc3c2[nH]c2ccccc23)cc1 1.26 µM, Fc1cc2nc(-c3ccncc3)[nH]c2cc1F 7.08 µM, Cc1ccccc1NC1=C(C(=O)c2ccccc2)N(C)S(=O)(=O)c2ccccc21 8.91 µM, Cc1cccc(N(NC(=O)C(C)(C)O)C(=O)c2ccccc2)c1 20 µM, Cc1ccccc1OCCNC(=S)Nc1ccccc1 0.794 µM, Cc1cc(C)cc(NC(=O)N2CCCC2C(=O)Nc2ccc(-n3cnnn3)c(C)c2)c1 (stereo not drawn) 0.282 µM, O=C(Cc1ccccc1I)Nc1ccccc1 6.31 µM, O=C(c1coc2ccccc2c1=O)N1CCN(c2cccc(C(F)(F)F)c2)CC1 14.1 µM, Cc1ccccc1-c1cncnc1Nc1ccccc1 3.16 µM, Cn1c(C(=O)Nc2ccccc2)cc2sccc21 2.51 µM, Cc1ccc(Nc2nc(Cl)nc(N(C)C#N)n2)cc1 25.1 µM

AC50, inactive:
O=C(Oc1ccccc1)N1CCC2(CC1)CCN(c1ccccc1)CC2, N#Cc1cccc(-c2nc3cnc(N4CCNCC4)nc3n(C3CC3)c2=O)c1, COc1nc(C)nc(Cl)c1NC1=NCCN1, CCOC(=O)N/N=C/c1ccc(C)o1, Cc1cc(NC(=O)c2nn(C)c(C)c2[N+](=O)[O-])no1, C=CC1=C(C(=O)O)N2C(=O)[C@@H](NC(=O)/C(=N\OCC(=O)O)c3csc(N)n3)[C@@H]2SC1, NNc1nncc2ccccc12, CCNc1ncc2nc(C)c(=O)n(CCC#N)c2n1, O=S(=O)(c1cccc2c(Cl)cccc12)N1CCCNCC1, COc1cc2ccc(=O)oc2cc1O, Cc1ccc(-c2csc(NC(=S)NC(=O)/C=C/c3ccco3)n2)cc1, CC(C)N(CCC(=O)c1ccc2ccccc2c1)Cc1ccccc1, N#CCCn1c(=O)c(-c2cccs2)nc2cnc(OCc3ccccc3)nc21, O=C(Nc1ccccc1N1CCOCC1)c1ccc([N+](=O)[O-])cc1, COc1ccc(C(=O)N2CCC3(CCN(Cc4cc(C(F)(F)F)cc(C(F)(F)F)c4)CC3)CC2)cc1, CC1=CC2=NC(=O)CC(C)(C(=O)N(CC(=O)NC(C)(C)C)Cc3cccs3)N2C=C1 (stereo not drawn), Cc1cccc(Nc2ccccc2C(=O)O)c1C, COCCNC(=O)COc1ccc(OCCNC[C@@H](O)COc2ccccc2)cc1, Cc1cc(=O)c2c(O)c(O)ccc2o1, Nc1cc(=O)[nH]c(SCC(=O)Nc2ccc(S(=O)(=O)N3CCOCC3)cc2)n1, N=C(N)SCCc1cnc[nH]1, CC(=O)NCCNc1ncnc2ccc(-c3ccc(C(=O)N(C)C)cc3)cc12, CCOC(=O)C1=C(C)NC2(O)c3ccccc3C(=O)C12O (stereo not drawn), Cn1c(=O)c(-c2cccc(Cl)c2)nc2cncnc21, C#CCCCC(=O)Nc1ccccc1, CCc1cc2c(=O)[nH]cnc2s1, CCc1cc2c(NCCO)ncnc2s1, Nc1ccccc1S(N)(=O)=O, Cc1nc(N/N=C/c2ccccc2)nc(N(C)c2ccccc2)c1[N+](=O)[O-], Cc1noc(C)c1C(=O)N1CCC2(CCCN(c3ccccc3)C2)CC1, COCCn1c(=O)c(-c2cccc(C#N)c2)nc2cnc(N3CCOCC3)nc21, NC(=O)OC[C@H](O)COc1ccc(Cl)cc1, O=C(c1cc(C(F)(F)F)cc(C(F)(F)F)c1)N1CCC2(CC1)CN(Cc1ccccc1)C2, CCC(=O)O[C@@H]1[C@H](C)O[C@H](O[C@H]2[C@@H](N(C)C)[C@H](O)[C@@H](O[C@@H]3[C@@H](CC=O)C[C@@H](C)[C@@H](O)/C=C\C=C/C[C@@H](C)OC(=O)C[C@@H](OC(=O)CC)[C@H]3OC)O[C@H]2C)C[C@]1(C)O, CN(C)c1ccc(O)c2c1C[C@H]1C[C@H]3[C@@H](N(C)C)C(=O)C(C(N)=O)=C(O)[C@]3(O)C(=O)C1=C2O, COc1ccccc1N1CCN(C[C@@H]2CN3C(=O)N(C)c4ccccc4C3=N2)CC1, COc1cccc(Cn2c(=O)c(-c3ccccc3)nc3cnc(N(C)C)nc32)c1, O=C(CCNS(=O)(=O)c1ccc2c(c1)CCC(=O)N2)NCc1ccc2c(c1)OCO2, C[C@@H](Cc1cccc(C(F)(F)F)c1)NCCOC(=O)c1ccccc1, c1ccc2c(N3CCNCC3)nc(-c3ccc4c(c3)OCO4)nc2c1

activity, negative = inhibition, inactive:
CC(C)(C)C(=O)[C@H]([C@@H](c1ccccc1)N1CCOCC1)N1CCOCC1 27.5% [at 11.4 µM], O=C(O)C(=O)/C=C(\O)c1ccc(Br)cc1 29% [at 11.4 µM], CCCCNC(=O)NS(=O)(=O)c1ccc(C)cc1 24.1% [at 25.6 µM], O=C1CCCC=C1[C@@H](O)COCc1ccccc1 -32.2% [at 11.4 µM], NCCNc1ncnc2ccc(Cl)cc12 -2.27% [at 11.4 µM], O=C1C2=C(Nc3cc([N+](=O)[O-])ccc3N2)O[C@@H]1c1ccc([C@H]2OC3=C(Nc4ccc([N+](=O)[O-])cc4N3)C2=O)cc1 -18.1% [at 11.4 µM], O=C(Nc1ccc(-c2cn3ccccc3n2)cc1)c1cc(Br)ccc1O -1.2% [at 11.4 µM], Cc1ccc2nc(N/N=C\c3cccc(C)n3)cc(C)c2c1 -12.3% [at 11.4 µM], Cc1ccc(S(=O)(=O)N=Nc2c(O)[nH]c3cc(O)c(C(=O)O)cc23)cc1 38.4% [at 11.4 µM]
